The supplement of paper PMC8183993
Several values for one entry are separate records, joined by “and”; a condition that tells them apart may be missing. Equal entries are not always repeated. Structures can show the parent of a compound that is named as a salt. ± gives the standard deviation of the averaged measurements. Over roughly 3,200 compounds, “nuclei count (viability) relative to DMSO” has its median near 99; the lowest 2% begin near 16. This excerpt belongs to a sample that is enriched for the lowest values.

These compounds were tested on U2OS (assay: nuclei count (viability) relative to DMSO (% of DMSO); higher = more viable cells). Conditions: 10 µM; 24 h.
Method: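 Primary image-based screen in U2OS cells: compounds at 10 uM for 24 h, then a 1 h o-propargyl-puromycin (OPP) pulse, click labelling, and high-throughput microscopy. Mean cytoplasmic OPP intensity and nuclei count were normalised to DMSO wells within each plate (DMSO = 100) and averaged over triplicate plates.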

Row | SMILES | nuclei count
1 | CCC(C)N(C)C(=O)c1cc2ccccc2c(-c2ccccc2Cl)n1 (centres undefined) | 106
2 | COC(=O)c1c(-c2cc(OC)c(OC)c(OC)c2)c2ccnc(OCc3ncccn3)c2c(=O)n1Cc1ccnc(C)c1 [T 0156 hydrochloride] | 107
3 | COc1cc2nccc(Oc3ccc(NC(=O)C4(C(=O)Nc5ccc(F)cc5)CC4)cc3)c2cc1OC [Cabozantinib malate] | 59
4 | COc1cc2nccc(Oc3ccc(NC(=O)C4(C(=O)Nc5ccc(F)cc5)CC4)cc3)c2cc1OC [XL-184 free base (Cabozantinib)] | 51.5
5 | COc1cc2c(Oc3ccc(NC(=O)C4(C(=O)Nc5ccc(F)cc5)CC4)cc3F)ccnc2cc1OCCCN1CCOCC1 | 12
6 | COc1cc2c(Nc3ccc(NC(=O)c4ccccc4)cc3)ncnc2cc1OCCCN1CCOCC1 | 49.8 and 53.3
7 | O=C1c2c(O)cc(O)cc2OC(c2ccc(O)c(O)c2)C1O (centres undefined) [Taxifolin (Dihydroquercetin)] | 90.7
8 | O=C(O)c1ccc(O)c2ncccc12 | 99.5
9 | COc1ccc([C@@H]2CNC(=O)C2)cc1OC1CCCC1 [(R)-(-)-Rolipram] | 96.2
10 | CC[N+](CC)(CC)CC(=O)Nc1c(C)cccc1C [QX-314 bromide] | 104
11 | CC[N+](CC)(CC)CC(=O)Nc1c(C)cccc1C [QX 314 chloride] | 104
12 | CC[N+](CC)(CC)CC(=O)Nc1c(C)cccc1C [QX 314 bromide] | 97.5
13 | COc1ccc(CN(CCN(C)C)c2ccccn2)cc1 [Mepyramine maleate] | 104
14 | CCCCCCCCCCCCCCCC[N+](C)(C)CCN(Cc1ccc(OC)cc1)c1ncccn1 [Thonzonium bromide] | 12.1
15 | COc1ccc(CN(CCN(C)C)c2ccccn2)cc1 [Pyrilamine maleate] | 102
16 | CN(C)CCN(Cc1ccc(Cl)cc1)c1ccccn1 [Chloropyramine hydrochloride] | 105
17 | CC(=O)O[C@@H]1C[C@H]2C(C)(C)C(=O)C=C[C@]2(C)[C@H]2CC[C@@]3(C)[C@H](c4ccoc4)OC(=O)[C@H]4O[C@]43[C@@]21C [Gedunin] | 85.6
18 | COC1CCC(C(=O)c2ccc3nc4c(cc3c2)CCCO4)CC1 (centres undefined) | 96.5
19 | CCn1cc(-c2cccc(C(F)(F)F)c2)c2sc(C(=N)NC3CCS(=O)(=O)CC3)cc2c1=O | 91.5
20 | Cc1ccc(C(=O)N(CCCN)[C@@H](c2nc3cc(Cl)ccc3c(=O)n2Cc2ccccc2)C(C)C)cc1 | 9.23
21 | Cc1ccc(C(=O)N(CCCN)[C@@H](c2oc3cc(Cl)ccc3c(=O)c2Cc2ccccc2)C(C)C)cc1 | 20.5
22 | Fc1ccc(-c2nc3n(c2-c2ccncc2)CCS3)cc1 | 103
23 | C[C@H]1C[C@H]2[C@@H]3CCC4=CC(=O)C=C[C@]4(C)[C@H]3C(=O)C[C@]2(C)[C@@]1(O)C(=O)CO [Betapar (Meprednisone)] | 107

Row | SMILES | nuclei count
24 | C[C@H](CC[C@@H]1OC1(C)C)[C@H]1CC[C@H]2[C@@H]3CC=C4C[C@@H](O)CC[C@]4(C)[C@H]3CC[C@]12C [24(S),25-Epoxycholesterol] | 107
25 | Cc1c(NC(=O)OC[C@@H]2COCCN2)cn2ncnc(Nc3ccc4c(cnn4Cc4cccc(F)c4)c3)c12 | 100
26 | CC1(C)C(=O)NC2=C1C(=O)C(=O)c1ccccc12 | 40.5 and 19.2
27 | COc1ccc(NS(=O)(=O)c2sc3ccc(Cl)cc3c2C)cc1N1CCNCC1 | 98.3
28 | O=C(Nc1ccccc1)C12CC1C(=NO)c1ccccc1O2 (centres undefined) | 99.8
29 | O=C1C(Cl)=C(NCCN2CCOCC2)C(=O)c2ncccc21 | 5.89
30 | O=C(NCCN1CCOCC1)c1ccc(Cl)cc1 [Moclobemide] | 90.8
31 | Cc1cc(-c2ccccc2)nnc1NCCN1CCOCC1 [Minaprine dihydrochloride] | 102
32 | CCN(CC)c1ccc(/C=N/NC(=O)c2ccc(O)cc2)cc1 | 89.4
33 | C[N+](C)(C)CC[N+]1(C)Cc2c(Cl)c(Cl)c(Cl)c(Cl)c2C1 [Chlorisondamine diiodide] | 90.8
34 | O=C(O)[C@H]1O[C@@H](Oc2cc3oc(-c4ccccc4)cc(=O)c3c(O)c2O)[C@H](O)[C@@H](O)[C@@H]1O [Baicalin] | 101
35 | c1cc2c3c(c1)c1c(n3CCNC2)CCCC1 [WAY 629 hydrochloride] | 94.2
36 | Cc1cc(O)c2c(c1)C(=O)c1cccc(O)c1C2=O [Chrysophanic acid (Chrysophanol)] | 92.5 ± 11
37 | CCN(CC)Cc1ccc2cc(COC(=O)Nc3ccc(C(=O)NO)cc3)ccc2c1 [ITF2357 (Givinostat)] | 14.7
38 | CC(C)[C@H](C(=O)Nc1ccc(C(=O)NO)cc1)c1ccccc1 | 29.3
39 | COc1ccc(Cn2ccc3ccc(C(=O)NO)cc32)cc1 | 101
40 | Nc1ncnc2c1ncn2[C@@H]1O[C@H](COP(=O)(O)OP(=O)(O)OP(=O)(O)O)[C@@H](O)[C@H]1O [ATP (Adenosine-Triphosphate)] | 106
41 | CCN(CC)CCNC(=O)c1c(C)[nH]c(/C=C2\C(=O)Nc3ccc(Cl)cc32)c1C | 79.9
42 | CCCS(=O)(=O)c1nc(NC2CC2)cc(-c2ccc3c(ccn3C3CC(C)(C)NC(C)(C)C3)c2)n1 | 8.4
43 | O=C(NC[C@H](O)CN1CCc2ccccc2C1)c1ccnc(NC2CCC2)c1 | 102
44 | Cc1ccc(/C=C2\CNC/C(=C\c3ccc(C)cc3)C2=O)cc1 | 7.58
45 | CC1(C)[C@@H](O[C@H]2O[C@H](C(=O)O)[C@@H](O)[C@H](O)[C@H]2O[C@@H]2O[C@H](C(=O)O)[C@@H](O)[C@H](O)[C@H]2O)CC[C@]2(C)[C@H]3C(=O)C=C4[C@@H]5C[C@@](C)(C(=O)O)CC[C@]5(C)CC[C@@]4(C)[C@]3(C)CC[C@@H]12 [Glycyrrhizic acid] | 101
46 | CC1(C)[C@@H](O[C@H]2O[C@H](C(=O)O)[C@@H](O)[C@H](O)[C@H]2O[C@@H]2O[C@H](C(=O)O)[C@@H](O)[C@H](O)[C@H]2O)CC[C@]2(C)[C@H]3C(=O)C=C4[C@@H]5C[C@@](C)(C(=O)O)CC[C@]5(C)CC[C@@]4(C)[C@]3(C)CC[C@@H]12 [Ammonium Glycyrrhizinate (AMGZ)] | 101

Row | SMILES | nuclei count
47 | CC(C)Cc1ccc(C(C)C(=O)NO)cc1 (centres undefined) [Ibuproxam] | 95.9
48 | CN(C)c1ccc(C(=C2C=CC(=[N+](C)C)C=C2)c2ccc(N(C)C)cc2)cc1 [Crystal violet] | 13
49 | CCOC(=O)Nc1cc(-c2ccc(C)c(NS(C)(=O)=O)c2)nn2c(C)nnc12 [Bromosporine] | 74.5
50 | CCCn1c(=O)c2[nH]c(-c3ccccc3)nc2n(CCC)c1=O [1,3-Dipropyl-8-phenylxanthine] | 98.9
51 | CC(C)C(=O)SCCCCCCC(=O)Nc1nc(-c2ccccc2)cs1 | 45.8
52 | CCOC(=O)c1cnc2c(cnn2CC)c1NN=C(C)C [Etazolate hydrochloride] | 106
53 | CN1CCN(C(=O)c2nc3ccc(Cl)cc3[nH]2)CC1 | 88.3
54 | Cc1[nH]c(/C=C2\C(=O)Nc3ccc(S(=O)(=O)N(C)c4cccc(Cl)c4)cc32)c(C)c1C(=O)N1CCN(C)CC1 | 52.4
55 | CN1CCCN(C(=O)c2cccc(-c3ccc(/C=C4/C(=O)Nc5ccc(Cl)cc54)o3)c2)CC1 | 6.22
56 | CCCNC(=O)N1N=C(c2ccc(N)cc2)c2cc3c(cc2C1C)OCO3 (centres undefined) | 93
57 | C[C@H]1O[C@@H](O[C@H]2[C@@H](O)C[C@H](O[C@H]3[C@@H](O)C[C@H](O[C@H]4CC[C@@]5(C)[C@H](CC[C@@H]6[C@@H]5C[C@@H](O)[C@]5(C)[C@@H](C7=CC(=O)OC7)CC[C@]65O)C4)O[C@@H]3C)O[C@@H]2C)C[C@H](O)[C@@H]1O [Digoxin] | 14.3
58 | CCN1CCN(c2cc(-c3ccc(F)cc3)c3c(n2)CCCCCC3)CC1 [Blonanserin (Lonasen)] | 98.7
59 | C[S+]([O-])c1ccc(-c2nc(-c3ccc(F)cc3)c(-c3ccncc3)[nH]2)cc1 (centres undefined) | 96.8 and 103
60 | CCCCC(CC)CNC(=N)NC(=N)NCCCCCCNC(=N)NC(=N)NCC(CC)CCCC (centres undefined) [Alexidine dihydrochloride] | 6.87
61 | N=C(NCCCCCCNC(=N)NC(=N)Nc1ccc(Cl)cc1)NC(=N)Nc1ccc(Cl)cc1 [Chlorhexidine] | 75.6
62 | Nc1nc(OCc2cc(Br)cs2)c2[nH]cnc2n1 [Lomeguatrib] | 102
63 | COc1cccc2c1C(=O)c1c(O)c3c(c(O)c1C2=O)C[C@@](O)(C(=O)CO)C[C@@H]3O[C@H]1C[C@H](N)[C@H](O)[C@H](C)O1 [Doxorubicin hydrochloride] | 13 ± 0.18
64 | COc1cccc2c1C(=O)c1c(O)c3c(c(O)c1C2=O)C[C@@](O)(C(C)=O)C[C@@H]3O[C@H]1C[C@H](N)[C@H](O)[C@H](C)O1 [Daunorubicin hydrochloride] | 12.3
65 | COc1cccc2c1C(=O)c1c(O)c3c(c(O)c1C2=O)C[C@@](O)(C(C)=O)C[C@@H]3O[C@H]1C[C@H](N)[C@H](O)[C@H](C)O1 [Daunorubicin HCl (Daunomycin HCl)] | 10.2
66 | COc1cccc2c1C(=O)c1c(O)c3c(c(O)c1C2=O)C[C@@](O)(C(=O)CO)C[C@@H]3O[C@H]1C[C@H](N)[C@@H](O)[C@H](C)O1 [Epirubicin HCl] | 13.2
67 | COc1cccc2c1C(=O)c1c(O)c3c(c(O)c1C2=O)C[C@@](O)(C(=O)CO)C[C@@H]3O[C@H]1C[C@H](N)[C@H](O)[C@H](C)O1 [Doxorubicin (Adriamycin)] | 12.7
68 | CC(=O)[C@]1(O)Cc2c(O)c3c(c(O)c2[C@@H](O[C@H]2C[C@H](N)[C@H](O)[C@H](C)O2)C1)C(=O)c1ccccc1C3=O [Idarubicin HCl] | 11.6
69 | COc1cccc2c1C(=O)c1c(O)c3c(c(O)c1C2=O)C[C@@](O)(C(=O)CO)C[C@@H]3O[C@H]1C[C@H](N)[C@H](O[C@@H]2CCCCO2)[C@H](C)O1 [Pirarubicin] | 33
